PubChem BioAssay

assay: growth of efflux-deficient E. coli DRC39 – strain DRC39, OD650, 24 h, E. coli filamentation inducers, primary screen (AID 1178);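 further: growth measured as culture turbidity by optical density at 650 nm; test concentration not given here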; conditions: E. coli DRC39 acrAB, higher = more signal, called active from +8 up or from −8 down

z-score, inactive:
Cc1cc(C)c(C(O)C2C=CC3C(=O)N(c4ccccc4)C(=O)C3N2Nc2ccccc2)c(C)c1 (stereo not given) -0.297
O=C1O[C@H](c2ccccc2)[C@H](c2ccccc2)N2[C@H]1[C@@H](C(=O)N1CCN(c3ncccn3)CC1)[C@]1(C(=O)Nc3ccc(C#CCCO)cc31)[C@H]2c1ccc(OCCO)cc1 0.275
O=C1CSC(c2cccc([N+](=O)[O-])c2)N1c1ccccc1 (stereo not given) 0.869
COC(=O)C(CC#Cc1ccc2c(c1)[C@]1(C(=O)N2)[C@H](c2ccc(O)cc2)N2[C@H](c3ccccc3)[C@H](c3ccccc3)OC(=O)[C@H]2[C@@H]1C(=O)O)C(=O)OC -0.0388
COCCCNC(=O)[C@@]1(Cc2ccccc2I)c2ccccc2C(=O)N(Cc2ccccc2Cl)[C@H]1c1ccc(CO)cc1 0.0867
COC(=O)[C@]1(Cc2ccccc2CN=[N+]=[N-])N=C(c2ccc(OCCCO)cc2)O[C@@H]1c1ccccc1 0.286
CN(C)CCCCCCNC(=O)[C@@H]1C[C@@H]2C(=O)NCC(=O)N2[C@@H]1c1ccc(O)cc1 -0.208
COC(=O)c1ccc(OC)c(/C=C\CC(CCc2ccccc2)OC(=O)c2ccncc2)c1 (stereo not given) 0.0514
CCOC(=O)C[C@H]1[C@H](OC(=O)Cc2ccc3c(c2)OCO3)[C@@H](NC(=O)c2ccccc2)c2cc(OCCCO)ccc2N1C(=O)c1ccc2ccccc2n1 0.907
CCCNC(=O)[C@@]1(Sc2ccc(C)cc2)CC(=O)N(Cc2ccccc2)[C@@H]1c1ccc(CO)cc1I 0.214
